Publication PMC6522510 (Nature Communications, 2019)

Legend:
Settings in all cases: 72 h, relative to cycloheximide control, log10 luminescence
CHRF288-11 = tested on: CHRF288-11
CMK = tested on: CMK
CMS = tested on: CMS
M07e = tested on: M07e
ML-2 = tested on: ML-2
MOLM-13 = tested on: MOLM-13
MV4-11 = tested on: MV4-11
U937 = tested on: U937

**Q.** Which results are given for `C[C@]12CC[C@@H]3c4ccc(OC(=O)N(CCCl)CCCl)cc4CC[C@H]3[C@@H]1CC[C@@H]2OP(=O)(O)O` [SJ000518944-1, ES[…] SODIUM]?
**A.** CHRF288-11 %inh (CHRF288-11): 1.087%; CMK %inh (CMK): -3.517%; CMS %inh (CMS): -0.5738%; M07e %inh (M07e): 1.122%; ML-2 %inh (ML-2): 0.1396%; MOLM-13 %inh (MOLM-13): 1.341%; MV4-11 %inh (MV4-11): 2.919%; U937 %inh (U937): -1.233%
